Source: ChEMBL document CHEMBL3433997, “St. Jude Leishmania screening dataset” (2016)

Legend:
Assay type in all cases: functional
[1] = molecular target: Solute carrier family 2, facilitated glucose transporter member 1 (Homo sapiens) (UniProt P11166); experiment: ST_JUDE_LEISH: Cytotoxicity at 2uM final concentration against transgenic Leishmania Mexicana promastigotes LmGLUT1 that are glucose transport deficient and complemented with the human glucose transporter GLUT1. Activity is measured by DNA content using SYBR green in vitro
Solute carrier family 2, facilitated glucose transporter member 1 (Homo sapiens), sequence (P11166 whole entry): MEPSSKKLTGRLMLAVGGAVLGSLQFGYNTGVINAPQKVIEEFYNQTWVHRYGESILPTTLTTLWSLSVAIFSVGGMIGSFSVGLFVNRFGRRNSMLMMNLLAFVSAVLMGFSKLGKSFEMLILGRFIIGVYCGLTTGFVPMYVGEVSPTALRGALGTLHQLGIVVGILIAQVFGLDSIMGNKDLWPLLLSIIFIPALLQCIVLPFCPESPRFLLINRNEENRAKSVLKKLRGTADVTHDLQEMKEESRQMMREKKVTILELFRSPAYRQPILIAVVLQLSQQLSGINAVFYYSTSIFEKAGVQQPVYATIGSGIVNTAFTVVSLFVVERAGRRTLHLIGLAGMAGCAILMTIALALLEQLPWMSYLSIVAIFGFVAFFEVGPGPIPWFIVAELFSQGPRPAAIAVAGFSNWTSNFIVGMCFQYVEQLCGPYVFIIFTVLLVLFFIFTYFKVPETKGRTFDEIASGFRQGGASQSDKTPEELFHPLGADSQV

[2] = molecular target: Hexose transporter 1 (Plasmodium falciparum) (UniProt O97467); experiment: ST_JUDE_LEISH: Cytotoxicity at 2uM final concentration against transgenic Leishmania Mexicana promastigotes LmPfHT that are glucose transport deficient and complemented with the Plasmodium falciparum hexose transporter. Activity is measured by DNA content using SYBR green in vitro
[3] = molecular target: Glucose transporter (Leishmania mexicana) (UniProt O61059); experiment: ST_JUDE_LEISH: Cytotoxicity at 2uM final concentration against transgenic Leishmania Mexicana promastigotes LmGT2 that are glucose transport deficient and complemented with the L. Mexicana glucose transporter 2. Activity is measured by DNA content using SYBR green in vitro

SMILES	inhibition [1]	inhibition [2]	inhibition [3]
O=C(Nc1ccc(-c2nc3ccccc3[nH]2)cc1)c1cncc(Br)c1	4.2%	2.44%	1.81%
COc1ccc(C(=O)Cn2nc(-c3ccc(Cl)cc3)ccc2=O)c(OC)c1	1.41%	1.16%	0.37%
COc1ccc2nccc([C@@H](O)CN3CCC(NCc4nc5ccccc5[nH]4)CC3)c2c1	1.84%	-0.18%	-0.97%
CC(C)Cc1cn(-c2nc(-c3nc4ccccc4[nH]3)cs2)c2cc(Cl)ccc12	6.36%	6.84%	7.38%
CC(C)(C)NCCN(Cc1ccc(-c2ccc(C(F)(F)F)cc2)cc1)C(=O)Cn1c(CCc2cccc(F)c2F)nc(=O)c2ccccc21	3%	5%	1.15%
CC(C)CNCc1ccc(-c2ccccc2CNC2CCN(Cc3ccccc3)CC2)cc1	7.04%	7.66%	5.95%
COc1ccc(CN2CCC(NCc3ccc(C(F)(F)F)cc3)CC2)cc1	19.2%	14.1%	14%
COc1ccc(O)c(C(=O)c2cnc3c(c2)c(-c2ccc(F)cc2)c(C#N)c(=O)n3C)c1	8.74%	6.89%	4.94%
NC1CCCN(Cc2ccc(-c3ccc(-c4nc5cc(F)ccc5[nH]4)s3)cc2)C1 (configuration not stated)	2.77%	3.22%	3.45%
O=C(C=Cc1ccc(Cl)c(Cl)c1)NCCCCCN1CCC(c2n[nH]c3ccccc23)CC1	1.5%	2.15%	1.44%
CNc1ccc(CNCc2cccc(-c3ccc(-c4nc5ccccc5[nH]4)cc3)c2)cc1	0.78%	-1.69%	-1.34%
CCc1ccc(-n2c(=O)c3cccnc3n2CC(=O)NC2CCCC2)cc1	1.13%	-0.35%	-1.74%
CN1CCC(N(Cc2ccc(-c3ccc(C(F)(F)F)cc3)cc2)C(=O)Cn2cc(Cc3cnn(C)c3)c(=O)nc2SCc2cccc(F)c2F)CC1	2.43%	2.37%	2.81%
COc1ccc(CNC(=O)c2cnc3cc(-c4c(C)noc4C)ccc3c2Nc2ccccc2C(C)(C)C)cc1	3.17%	4.17%	1.52%
CCCCNc1c(C(=O)OCC)c(C)nc2c1[nH]c1ccccc12	3.19%	4.14%	-0.65%
Cc1cc(C2CCN(CCCCNC(=O)c3ccc(-c4ccc(C(F)(F)F)cc4)cc3)CC2)c(C)cc1OCCO	5.21%	5.28%	2.63%
COc1ccc(-c2csc3ncnc(Cl)c23)cc1	5.44%	5.72%	4.99%

SMILES	inhibition [1]	inhibition [2]	inhibition [3]
N=C(N)CCN(Cc1ccccc1)c1ccc(Cl)cc1	-1.51%	-1.28%	-1.35%
CC(C)Cc1nc(N)nc(N)c1-c1ccc(Cl)cc1	6.51%	5.64%	5.17%
CN1CCN(c2ccnc3ccc(NC(=O)Nc4ccc5c(c4)CCCC5=O)cc23)CC1	0.37%	1.11%	1.66%
C=CCn1ccc2c3c(N)nc(N)nc3ccc21	66%	79.6%	44.1%
COc1cc(CCOc2c(C)nc(N)nc2N)cc(OC)c1OC	-0.69%	0.7%	-0.41%
CC(C)N(Cc1cnc2nc(N)nc(N)c2n1)c1ccc(Cl)c(Cl)c1	1.77%	1.12%	1.16%
O=C(NC1CCN(c2ncc(C(F)(F)F)cc2Cl)CC1)c1cccs1	-1.13%	-1.85%	-3.08%
COc1ccc(-c2cnc3ccc(NCc4ccc(F)cc4)nn23)cc1OC	4.06%	4.1%	1.96%
Cc1cc(C(=O)N(Cc2ccc(-c3ccc(CNCCc4ccc(S(C)(=O)=O)cc4)cn3)cc2)C(C)CN(C)C)ccc1[N+](=O)[O-] (configuration not stated)	7.26%	5.46%	6.55%
CCOc1ccc(C(=O)Nc2ccc(-c3nc4ccccc4[nH]3)cc2)cc1[N+](=O)[O-]	1.79%	2.52%	1.46%
COc1c(O)cc2oc(-c3ccc(O)cc3)cc(=O)c2c1O	1.18%	1.7%	3.31%
COc1ccc2nccc([C@@H](O)CN3CCC(NS(=O)(=O)c4cc5c(cc4Cl)SCC(=O)N5)CC3)c2c1	1.57%	1.6%	-0.41%
CC(=O)Nc1ccc(CN2CCC(NC(=O)c3ccc(-c4cccc(Cl)c4)s3)CC2)cc1	2.01%	-0.15%	2.8%
O=C1CSc2ccc(CNC3CCN(CCc4c(F)cnc5ccc(F)cc45)CC3)nc2N1	-2.82%	0.21%	-1.74%
OCCNc1nc(Nc2ccccc2)nc2ccccc12	8.68%	7.01%	2.07%
Cc1ccc(Cc2c[nH]c(NCCSCc3ccc(CN4CCOCC4)o3)nc2=O)cn1	2.52%	0.59%	3.98%
COCCN1CCN(Cc2ccc(-c3ccc(-c4nc5cc(F)ccc5[nH]4)cc3)cc2)CC1	6.74%	3%	0.87%
